Experimental data: PubChem BioAssay (Tox21)
Records with an inconclusive call do not appear. A call without a number means that no potency is given here. A number with no mark means an inactive call. Activity calls are given as the source filed them. Unless noted, the call rests on the fitted dose curve; in most records, active means well fitted curve in the direction sought with a large enough effect in the repeat runs; inconclusive means weak or mixed curves; inactive means no such curve, though single readings can be large; an effect the other way counts as inactive or inconclusive.

Assays:
[1] = qHTS assay to identify small molecule antagonists of the thyroid receptor (TR) signaling pathway - cell viability counter screen (AID 743064); further: nearly all actives have a fitted effect of over 50% in size; further: potency means the concentration at half of the fitted maximal effect
Summary of the method: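 Fluorescence from CellTiter-Fluor, added after 23.5 h exposure at 37 °C, reported viability of GH3.TRE-Luc cells co-treated with compound and 1 nM T3. Measured in the same wells as the luciferase TR readout.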

[2] = tested on: thyroid hormone receptor (rat, GH3 cells); assay: qHTS assay to identify small molecule agonists of the thyroid receptor (TR) signaling pathway (AID 743066; calls by dose curve; further: potency means the concentration at half of the fitted maximal effect)
[3] = target: Estrogen receptor (Homo sapiens) (UniProt P03372); assay: qHTS assay to identify small molecule agonists of the estrogen receptor alpha (ER-alpha) signaling pathway using the BG1 cell line (AID 743079); further: nearly all actives have a fitted effect of over 20% in size
[4] = qHTS assay to identify small molecule antagonists of the estrogen receptor alpha (ER-alpha) signaling pathway using the BG1 cell line (AID 743080; calls by dose curve;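 further: BG1 cells stimulated with 17beta-estradiol alongside compound; series mostly up to about 70 µM; nearly all actives have a fitted effect of over 25% in size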)
Summary of the method: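 Seeding, 24 h rest, compound transfer from DMSO, 17beta-estradiol addition, 21.5 h incubation, CellTiter-Fluor (30 min, 37 C), then ONE-Glo (30 min, room temperature): this sequence was run on BG1-Luc-4E2 reporter cells.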

[5] = qHTS assay to identify small molecule antagonists of the estrogen receptor alpha (ER-alpha) signaling pathway using the BG1 cell line - cell viability counter screen (AID 743081);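 further: compound given together with 17beta-estradiol as the ER stimulus; series mostly up to about 70 µM; nearly all actives have a fitted effect of over 45% in size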
Aromatase (Homo sapiens) = Aromatase (Homo sapiens) (UniProt P11511); assay: qHTS assay to identify aromatase inhibitors (AID 743083); further: series mostly up to about 70 µM; nearly all actives have a fitted effect of over 55% in size
[6] = qHTS assay to identify aromatase inhibitors - cell viability counter screen (AID 743084);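 further: cells stimulated with testosterone during compound exposure; nearly all actives have a fitted effect of over 55% in size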
[7] = target: Aryl hydrocarbon receptor (Homo sapiens) (UniProt P35869); assay: qHTS assay to identify small molecule that activate the aryl hydrocarbon receptor (AhR) signaling pathway (AID 743085); further: nearly all actives have a fitted effect of over 15% in size; further: potency means the concentration at half of the fitted maximal effect;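 on activation: HG2L7.5c1 human HepG2 liver cells with stably integrated DRE-driven firefly reporter; series mostly up to about 70 µM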
Summary of the method: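 Cell line HG2L7.5c1 (human hepatoma, 20× DRE-luc). Plated, 5 h 37C, compound/DMSO added, 24 h 37C. CellTiter-Fluor 30 min 37C → fluorescence; then ONE-Glo 30 min RT → luminescence.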

[8] = qHTS assay to identify small molecule that activate the aryl hydrocarbon receptor (AhR) signaling pathway - cell viability counter screen (AID 743086);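 further: HepG2 liver cells carrying the AhR DRE luciferase reporter; series mostly up to about 70 µM; nearly all actives have a fitted effect of over 45% in size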
Summary of the method: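 Cytotoxicity counter screen: CellTiter-Fluor signal (30 min, 37 C) in 4000 HepG2 cells/well carrying the DRE-luciferase reporter, following 24 h compound exposure at 37 C.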

[9] = target: Peroxisome proliferator-activated receptor gamma (Homo sapiens) (UniProt P37231); assay: qHTS assay to identify small molecule agonists of the peroxisome proliferator-activated receptor gamma (PPARg) signaling pathway (AID 743094; active means well fitted activation curve with a large enough effect in the signal ratio in the repeat runs, not every such curve was filed as active; the % refers to the signal ratio)
Summary of the method: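 Following 5 h plating at 37C, PPARg-bla HEK293H cells receive compound or DMSO for 17 h; fluorescence intensity is recorded after LiveBLAzer B/G loading for 1 h at room temperature.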

[10] = target: Peroxisome proliferator-activated receptor gamma (Homo sapiens) (UniProt P37231); assay: qHTS assay to identify small molecule antagonists of the peroxisome proliferator-activated receptor gamma (PPARg) signaling pathway (AID 743191; calls by dose curve; further: nearly all actives have a fitted effect of over 30% in size; further: potency means the concentration at half of the fitted maximal effect)
Summary of the method: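 Beta-lactamase reporter under UAS control in HEK293H PPARg-bla cells; compound treatment 17 h at 37C. Read-out: fluorescence intensity after 1 h room-temperature incubation with LiveBLAzer B/G FRET substrate.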

[11] = qHTS assay for small molecule agonists of the antioxidant response element (ARE) signaling pathway (AID 743202; active means well fitted activation curve with a large enough effect in the signal ratio in the repeat runs, not every such curve was filed as active; the % refers to the signal ratio; further: potency means the concentration at half of the fitted maximal effect)
Summary of the method: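 Quantitative high-throughput format in HepG2 cells bearing an integrated ARE-beta-lactamase reporter. Compound exposure lasted 16 h at 37 C, and fluorescence was read 2 h after adding LiveBLAzer B/G substrate at room temperature.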

[12] = qHTS assay for small molecule agonists of the antioxidant response element (ARE) signaling pathway - cell viability counter screen (AID 743203; calls by dose curve; further: nearly all actives have a fitted effect of over 55% in size)
Summary of the method: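 Compounds in DMSO were pinned onto ARE-bla HepG2 cells plated 5 hrs earlier at 2,000 cells/well. Sixteen hours later at 37C/5% CO2, CellTiter-Glo was added and luminescence measured after 30 min at room temperature.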

[13] = qHTS assay for small molecule activators of the heat shock response signaling pathway - cell viability counter screen (AID 743209); further: nearly all actives have a fitted effect of over 50% in size
Summary of the method: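 Counter screen for cytotoxicity in HeLa HSE-bla reporter cells. Treatment was 5 h at 37 C; viability was detected by luminescent ATP assay (CellTiter-Glo) in the same wells as the beta-lactamase read.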

[14] = qHTS assay for small molecule activators of the heat shock response signaling pathway (AID 743210; active means well fitted activation curve with a large enough effect in the signal ratio in the repeat runs, with a control signal flat, not every such curve was filed as active; the % refers to the signal ratio;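 further: HeLa cells with beta-lactamase reporter driven by heat shock elements; series mostly up to about 63 µM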)
Summary of the method: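 HeLa HSE-bla cells, overnight plating; cpd in DMSO 5 h, 37 C; LiveBLAzer B/G FRET substrate 2.5 h RT; fluorescence intensity read.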

[15] = target: Estrogen receptor (Homo sapiens) (UniProt P03372); assay: qHTS assay to identify small molecule antagonists of the estrogen receptor alpha (ER-alpha) signaling pathway (AID 743069; active means well fitted curve in the direction sought with a large enough effect in the signal ratio in the repeat runs, not every such curve was filed as active; the % refers to the signal ratio)
Summary of the method: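 ER-alpha-UAS-bla GripTite HEK293 line; 2% charcoal-stripped FBS overnight; plated, 4 hr 37C/5% CO2; cpd in DMSO + 17beta-estradiol, 18 hr 37C; LiveBLAzer B/G FRET substrate 2 hr RT; fluorescence intensity.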

[16] = qHTS assay to identify small molecule antagonists of the estrogen receptor alpha (ER-alpha) signaling pathway - cell viability counter screen (AID 743074; calls by dose curve;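 further: HEK293 cells carrying ER-alpha-UAS-bla reporter stimulated with 17beta-estradiol; nearly all actives have a fitted effect of over 45% in size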)
[17] = target: Estrogen receptor (Homo sapiens) (UniProt P03372); assay: qHTS assay to identify small molecule agonists of the estrogen receptor alpha (ER-alpha) signaling pathway (AID 743075; calls by dose curve;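 further: HEK293 GripTite cells with ER-alpha and UAS-driven beta-lactamase reporter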)
[18] = qHTS assay to identify small molecule antagonists of the peroxisome proliferator-activated receptor gamma (PPARg) signaling pathway - cell viability counter screen (AID 743194); further: nearly all actives have a fitted effect of over 55% in size
Summary of the method: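 Viability was measured as CellTiter-Glo luminescence in GeneBLAzer PPARg UAS-bla HEK293H cells. These cells had been exposed 17 h at 37 C to compounds together with rosiglitazone at 50 nM final, with the beta-lactamase readout taken in the same wells.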

[19] = qHTS assay to identify small molecule antagonists of the thyroid receptor (TR) signaling pathway (AID 743065); further: nearly all actives have a fitted effect of over 55% in size; further: potency means the concentration at half of the fitted maximal effect
Summary of the method: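 Antagonism measured as loss of luciferase signal in GH3 cells stably carrying a TRE-luciferase reporter, co-treated with compound and T3 (1 nM final) for 23.5 h at 37 C. Viability was read in the same well by CellTiter-Fluor.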

Sequence of Aromatase (Homo sapiens) (P11511 whole entry, looked up): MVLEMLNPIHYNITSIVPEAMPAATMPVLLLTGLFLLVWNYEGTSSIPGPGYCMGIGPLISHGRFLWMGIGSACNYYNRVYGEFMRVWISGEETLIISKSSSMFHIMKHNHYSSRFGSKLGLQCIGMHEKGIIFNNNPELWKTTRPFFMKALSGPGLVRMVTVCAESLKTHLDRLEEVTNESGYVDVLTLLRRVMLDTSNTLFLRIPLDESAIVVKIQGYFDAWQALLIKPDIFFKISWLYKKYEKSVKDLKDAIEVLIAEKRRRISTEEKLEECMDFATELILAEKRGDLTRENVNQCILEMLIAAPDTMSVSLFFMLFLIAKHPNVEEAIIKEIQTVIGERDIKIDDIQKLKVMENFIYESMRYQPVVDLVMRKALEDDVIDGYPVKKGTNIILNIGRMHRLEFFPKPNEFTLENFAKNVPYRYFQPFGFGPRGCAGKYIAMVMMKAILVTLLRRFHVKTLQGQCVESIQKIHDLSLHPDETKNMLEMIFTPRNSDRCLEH
Sequence of Estrogen receptor (Homo sapiens) (P03372 whole entry, looked up): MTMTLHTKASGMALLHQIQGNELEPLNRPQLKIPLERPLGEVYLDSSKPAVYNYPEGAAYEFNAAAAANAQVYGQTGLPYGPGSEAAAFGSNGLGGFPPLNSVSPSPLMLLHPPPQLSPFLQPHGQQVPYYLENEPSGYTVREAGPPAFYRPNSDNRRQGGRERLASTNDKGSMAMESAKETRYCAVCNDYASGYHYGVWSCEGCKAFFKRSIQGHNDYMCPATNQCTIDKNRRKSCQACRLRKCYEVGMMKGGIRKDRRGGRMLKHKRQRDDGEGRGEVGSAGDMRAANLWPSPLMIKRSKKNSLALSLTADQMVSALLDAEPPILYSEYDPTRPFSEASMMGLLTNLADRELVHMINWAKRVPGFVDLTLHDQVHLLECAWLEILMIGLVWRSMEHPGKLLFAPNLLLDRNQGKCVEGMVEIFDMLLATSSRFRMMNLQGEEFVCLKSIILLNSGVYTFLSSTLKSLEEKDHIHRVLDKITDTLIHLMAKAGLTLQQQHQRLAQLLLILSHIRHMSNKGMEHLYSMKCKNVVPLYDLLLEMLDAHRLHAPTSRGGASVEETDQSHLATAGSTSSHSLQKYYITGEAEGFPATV
Sequence of Peroxisome proliferator-activated receptor gamma (Homo sapiens) (P37231 whole entry, looked up): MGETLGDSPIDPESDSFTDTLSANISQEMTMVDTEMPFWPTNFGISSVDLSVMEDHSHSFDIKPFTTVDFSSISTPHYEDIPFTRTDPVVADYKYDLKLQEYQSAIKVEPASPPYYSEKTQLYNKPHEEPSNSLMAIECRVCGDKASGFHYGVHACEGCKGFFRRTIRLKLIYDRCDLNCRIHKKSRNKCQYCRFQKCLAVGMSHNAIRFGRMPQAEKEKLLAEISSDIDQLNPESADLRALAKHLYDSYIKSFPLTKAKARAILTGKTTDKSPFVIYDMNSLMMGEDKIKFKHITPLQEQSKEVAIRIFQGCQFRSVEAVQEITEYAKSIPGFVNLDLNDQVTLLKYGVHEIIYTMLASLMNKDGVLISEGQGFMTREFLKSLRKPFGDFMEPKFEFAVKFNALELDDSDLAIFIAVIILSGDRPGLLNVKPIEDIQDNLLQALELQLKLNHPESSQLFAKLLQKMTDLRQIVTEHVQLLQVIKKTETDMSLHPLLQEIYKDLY
Sequence of Aryl hydrocarbon receptor (Homo sapiens) (P35869 whole entry, looked up): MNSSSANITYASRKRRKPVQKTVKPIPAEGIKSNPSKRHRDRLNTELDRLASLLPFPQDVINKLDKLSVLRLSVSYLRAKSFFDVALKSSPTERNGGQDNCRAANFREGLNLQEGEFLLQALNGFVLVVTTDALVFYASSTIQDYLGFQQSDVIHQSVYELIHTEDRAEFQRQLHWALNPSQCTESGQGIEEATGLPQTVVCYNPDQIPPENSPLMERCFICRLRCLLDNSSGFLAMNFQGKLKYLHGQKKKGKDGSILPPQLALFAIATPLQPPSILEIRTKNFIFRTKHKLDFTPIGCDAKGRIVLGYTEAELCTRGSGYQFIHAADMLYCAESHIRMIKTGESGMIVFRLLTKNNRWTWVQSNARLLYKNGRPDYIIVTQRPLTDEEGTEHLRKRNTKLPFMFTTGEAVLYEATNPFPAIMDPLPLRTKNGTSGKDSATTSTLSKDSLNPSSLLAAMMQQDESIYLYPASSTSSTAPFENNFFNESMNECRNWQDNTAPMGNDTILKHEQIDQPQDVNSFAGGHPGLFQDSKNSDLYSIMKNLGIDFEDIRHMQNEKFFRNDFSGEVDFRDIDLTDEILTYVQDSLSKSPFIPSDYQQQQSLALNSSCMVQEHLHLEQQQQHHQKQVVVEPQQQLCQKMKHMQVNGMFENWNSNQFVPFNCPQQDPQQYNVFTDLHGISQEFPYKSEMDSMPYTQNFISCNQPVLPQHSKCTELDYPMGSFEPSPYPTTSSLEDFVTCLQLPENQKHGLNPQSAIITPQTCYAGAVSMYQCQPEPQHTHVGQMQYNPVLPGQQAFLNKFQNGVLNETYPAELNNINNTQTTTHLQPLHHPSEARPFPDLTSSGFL

| Compound | Potency [1] | Potency [2] | Potency [3] | outcome [4] | outcome [5] | outcome (Aromatase (Homo sapiens)) | Potency [6] | Potency [7] | Potency [8] | outcome [9] | Potency [10] | Potency [11] | outcome [12] | outcome [13] | outcome [14] | Potency [15] | Potency [16] | Potency [17] | outcome [18] | Potency [19] |
| --- | --- | --- | --- | --- | --- | --- | --- | --- | --- | --- | --- | --- | --- | --- | --- | --- | --- | --- | --- | --- |
| Oc1ccccc1Cc1ccccc1O | inactive | inactive | inactive | inactive | inactive | inactive | inactive | inactive | inactive | inactive | 30.9 µM (active) | 38.6 µM (active) | inactive | inactive | inactive |  |  |  |  |  |
| NC(=O)C1(N2CCCCC2)CCN(CCCC(=O)c2ccc(F)cc2)CC1 | inactive | inactive | inactive | inactive | inactive | inactive | inactive |  | inactive | inactive | inactive | inactive | inactive | inactive | inactive | inactive | inactive | inactive | inactive |  |
| C=CCOc1c(Br)cc(C(C)(C)c2cc(Br)c(OCC=C)c(Br)c2)cc1Br | inactive |  | inactive | inactive | inactive | inactive | inactive |  | inactive | inactive |  |  |  | inactive |  | inactive | inactive | inactive | inactive |  |
| O=C1OC(=O)c2cc(Oc3ccc4c(c3)C(=O)OC4=O)ccc21 |  | inactive | inactive | inactive | inactive | inactive | inactive | inactive | inactive | inactive |  | inactive | inactive | inactive | inactive | inactive | inactive | inactive | inactive | inactive |
| CC(=O)OC(C)(C)Cc1ccccc1 | inactive | inactive |  |  | inactive |  |  |  |  |  |  |  | inactive | inactive | inactive |  | inactive |  | inactive | inactive |
| CCC(C)(CCC(C)C)C(=O)[O-].CCC(C)(CCC(C)C)C(=O)[O-].[Zn+2] (stereo not drawn) | inactive | inactive |  |  | inactive |  |  |  |  |  |  | inactive | inactive | inactive |  |  | inactive |  |  | inactive |
| CC(C)SCc1ccco1 |  | inactive | inactive | inactive | inactive | inactive | inactive | inactive | inactive | inactive | inactive | inactive | inactive | inactive |  | inactive | inactive | inactive | inactive | inactive |
| CC(=O)OC(C(=O)c1ccccc1)c1ccccc1 (stereo not drawn) |  | inactive |  | inactive | inactive | inactive | inactive | inactive | inactive | inactive | inactive | inactive | inactive | inactive | inactive | inactive | inactive | inactive | inactive | inactive |
| Cc1ccc2c(c1)c1c3n2CCNC3CCC1 (stereo not drawn) | 11.9 µM (active) |  |  |  | inactive | inactive | inactive | 10.6 µM (active) |  |  |  | inactive | inactive | inactive |  |  | inactive |  |  | 23.7 µM (active) |
| CCC1Nc2cc(Cl)c(S(N)(=O)=O)cc2S(=O)(=O)N1 (stereo not drawn) | inactive | inactive |  |  |  | inactive | inactive | inactive | inactive |  |  | inactive | inactive |  |  |  | inactive |  | inactive | inactive |
| COc1cc2c(Nc3ccc(Br)cc3F)ncnc2cc1OCC1CCN(C)CC1 | 4.73 µM (active) |  | inactive |  |  | inactive | inactive | inactive |  | inactive | inactive | inactive | inactive | inactive | inactive | inactive |  |  | inactive | 5.31 µM (active) |
| CCCCC[Si](OCC)(OCC)OCC | inactive |  |  |  | inactive | inactive | inactive | inactive | inactive | inactive | inactive | inactive | inactive | inactive | inactive |  | inactive |  | inactive |  |
| C=C(C)C(=O)OCCCCCCOC(=O)C(=C)C | inactive | inactive |  |  | inactive |  | inactive | inactive | inactive | inactive | inactive | inactive |  | inactive | inactive |  | inactive |  | inactive | inactive |
| C[CH2][Ge]([Cl])([CH2]C)[CH2]C |  | inactive |  |  | inactive | inactive | inactive | inactive | inactive | inactive | inactive | inactive |  | inactive | inactive |  |  |  | inactive | inactive |
| Cc1ccc(C(=O)C(=O)O)cc1C |  |  |  |  |  |  |  |  |  |  | inactive | inactive | inactive | inactive | inactive |  |  |  | inactive |  |
| NCCc1ccn[nH]1 |  |  | inactive | inactive | inactive | inactive | inactive | inactive |  | inactive | inactive |  | inactive | inactive | inactive | inactive | inactive | inactive | inactive |  |
| CCCCCC1CCCC(=O)O1 (stereo not drawn) |  | inactive |  |  | inactive | inactive | inactive |  | inactive | inactive |  | inactive | inactive | inactive | inactive |  | inactive |  | inactive | inactive |
| CC(C)=CC(C)(C)C |  | inactive |  |  | inactive |  |  |  |  |  |  | inactive | inactive | inactive | inactive |  | inactive |  | inactive | inactive |
| O=C1CC[C@H](C(=O)N2CCCCC2)N1 |  |  | inactive | inactive |  | inactive | inactive | inactive | inactive | inactive |  | inactive | inactive | inactive | inactive |  |  | inactive | inactive |  |
| C[C@H](CCC(=O)NCC(=O)O)[C@H]1CC[C@H]2[C@@H]3[C@H](O)C[C@@H]4C[C@H](O)CC[C@]4(C)[C@H]3C[C@H](O)[C@]12C |  | 74.8 µM (active) |  |  | inactive | inactive | inactive | inactive | inactive | inactive | inactive |  | inactive | inactive | inactive |  | inactive |  | inactive | inactive |
